Inconclusive results are not listed. A call without a number means that no potency is given here. The source made the active and inactive calls. Calls follow the shape of the full dose curve.

This experiment is described as follows: Primary qHTS for inhibitors of MERS-S pseudo-typed particle cell entry (AID 1479149). Also: nearly all actives have a fitted effect of over 60% in size. The note with it: MERS-S pseudotyped particle entry, luciferase; series mostly up to 57.1 µM. (In general: In qHTS, concentration-response curves come from the screen itself.)
In the case of `CCO[C@@H]1O[C@H](C(COCc2ccccc2)OCc2ccccc2)[C@H](OCc2ccccc2)[C@H]1O` (some centres undefined), the Potency result is “inactive”. The result for `CCOC(=O)NNc1nncc2ccccc12` reads “inactive”; that for `CN(C)[C@@H]1C(=O)C(C(=O)NCN2CCCC2)=C(O)[C@@]2(O)C(=O)C3=C(O)c4c(O)cccc4[C@@](C)(O)C3C[C@@H]12` (some centres undefined), “inactive”. For the molecule `CCNC(=O)NCCCOc1cccc(CN2CCCCC2)c1`, the Potency entry was “inactive”.

With `CCN(CC)C(=O)C1CN2CCc3cc(OC)c(OC)cc3C2CC1OC(C)=O` (centres undefined), the Potency result is “inactive”. In the case of `CC1(C)[C@@H]2CC[C@@]1(C)C(=O)C2`, the Potency entry was “inactive”.

Consider `CC(=O)N[C@H]1[C@H]([C@H](O)[C@H](O)CO)OC(C(=O)O)=C[C@@H]1N=C(N)N`, for which the Potency result was “inactive”.

For `N[C@H]1CN(c2c(F)cc3c(=O)c(C(=O)O)cn(C4C[C@@H]4F)c3c2Cl)CC12CC2` (some centres undefined), the Potency entry was “inactive”. For the molecule `C[C@@H]1CCN(C(=O)[C@H](CCCN=C(N)N)NS(=O)(=O)c2cccc3c2NC[C@H](C)C3)[C@@H](C(=O)O)C1`, the Potency result is “inactive”.

`Cc1cccc(N(C)C(=S)Oc2ccc3c(c2)C2CCC3C2)c1` (centres undefined): the Potency result is “inactive”. For `OC[C@H]1O[C@@H](O[C@@H]2[C@@H](CO)O[C@](O)(CO)[C@H]2O)[C@H](O)[C@@H](O)[C@H]1O` the value was “inactive”; for `Nc1ccc(N=Nc2ccccc2)c(N)n1`, “inactive”; for `CC1(C)OC[C@@H](COC(=O)CCc2ccc(OC[C@@H](O)CNCCNC(=O)N3CCOCC3)cc2)O1`, “inactive”. For the molecule `C[C@@H]1C[C@H]2[C@@H]3CCC4=CC(=O)C=C[C@]4(C)[C@@]3(Cl)[C@@H](O)C[C@]2(C)[C@@]1(OC(=O)c1ccco1)C(=O)CCl`, the Potency entry was “inactive”.

(Values after PubChem BioAssay (NCATS).)
